# Screening data (PubChem)
# An excerpt weighted towards active compounds, which were near 2.4% of everything screened.
# PTK2B oligo ant = Pyk2 (human) oligomerization antagonism | Q14289 | Q293 cells, Pyk2 FERM NanoBiT luminescence; hits give low values | z-score (the deposit names both 25 µM and 10 µM) | 0.83% of 99,000 active;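 active = Z-score of -3 or lower, scaled per plate to the spread of control and sample wells; inactive = z-score above -3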;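 note: negative z-score means lost luminescence so less FERM oligomerization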
# IL1B NFkB pot = enhances IL-1B driven NFkB nuclear translocation | 0.3% of 94,000 active | activation, % at 2 µM | HUVEC IL-1B NFkB p65 nuclear translocation imaging;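 active = activation above 40%, about the mean plus 3 SD, also judged a hit on visual image review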;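 note: percent activation is computed from the nuclear over cytoplasmic p65 intensity ratio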
# HUVEC tox IL1B = HUVEC cytotoxicity counter-screen, IL-1B stimulated | HUVEC cell count loss, Hoechst imaging | cell count reduction, % at 2 µM | 0.41% of 94,000 active | AID 845;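 active = cell count reduction more than 3 SD above the screen-wide mean, cut at about 70% in these data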;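 note: normalized per plate to untreated control cells as the no-loss baseline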
# JNK3 blocker = JNK3 (human) kinase inhibition | AID 746 | purified JNK3 kinase activity, HTS | P53779 | 0.61% of 60,000 active | inhibition, % at 8 µM; in the data active = inhibition above about 17%;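 note: 0% = DMSO and 100% = reference inhibitor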
# Target sequence (P53779 whole entry, looked up): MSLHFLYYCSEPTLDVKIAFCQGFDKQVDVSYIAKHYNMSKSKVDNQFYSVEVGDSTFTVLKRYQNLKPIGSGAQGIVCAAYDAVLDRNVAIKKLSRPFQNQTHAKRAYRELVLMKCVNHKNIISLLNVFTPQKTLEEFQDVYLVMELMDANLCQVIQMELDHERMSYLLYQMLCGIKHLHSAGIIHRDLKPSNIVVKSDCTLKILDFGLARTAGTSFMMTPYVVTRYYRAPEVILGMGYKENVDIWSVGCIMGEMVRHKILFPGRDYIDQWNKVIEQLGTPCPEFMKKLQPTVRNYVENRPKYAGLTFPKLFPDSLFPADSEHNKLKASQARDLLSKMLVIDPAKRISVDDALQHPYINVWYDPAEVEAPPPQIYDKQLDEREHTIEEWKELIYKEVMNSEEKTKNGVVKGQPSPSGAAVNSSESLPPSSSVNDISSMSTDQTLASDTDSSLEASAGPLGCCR
# NFkB transloc inh = blocks IL-1B driven NFkB nuclear translocation in HUVEC cells; inhibition, % at 2 µM; HUVEC IL-1B NFkB p65 nuclear translocation imaging; 0.43% of 94,000 active;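 active = inhibition above about 30% together with a positive call from visual inspection of the well image, limit read from the data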;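 note: nuclear over cytoplasmic p65 intensity ratio measured by imaging; 0% = IL-1B stimulated DMSO wells and 100% = unstimulated DMSO wells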
# FAK inh = inhibitors of human focal adhesion kinase; biochemical FAK kinase activity assay; Q05397; inhibition, %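 (tested at 7 µM)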; 0.84% of 97,000 active; in the data active = inhibition above about 19%;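 note: 0% = DMSO and 100% = reference compound high control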
# An asterisk follows results filed as active; x = no result shown.
SMILES,PTK2B oligo ant,IL1B NFkB pot,HUVEC tox IL1B,JNK3 blocker,NFkB transloc inh,FAK inh
CCc1ccc(NC(=O)CN(c2cccc(C)c2)S(C)(=O)=O)cc1,-2.1,-1,5,x,1,0
Cc1onc(-c2ccccc2)c1C(=O)Nc1nc2c(s1)CCCC2,-3.4*,8,-4,2,-8,1
COCCNC(=O)COc1ccc(Oc2ccccc2)cc1,0.03,-8,-8,x,8,-1
CCCNC(=O)N1CCN(c2ncccn2)CC1,0.33,56*,6,-5,-56,2
O=C(CSc1ccc2ccccc2n1)c1ccc2c(c1)OCO2,-0.45,6,-5,x,-6,2
COc1ccccc1/C=C1\SC(=S)N(Nc2nc(C)cc(C)n2)C1=O,-3.8*,6,-1,x,-6,2
Cc1ccc(NC(=O)c2cc3ccccc3o2)cc1S(=O)(=O)N(C)C,-3.2*,5,-14,x,-5,-2
Cc1[nH]c2ccccc2c1/C=N\NC(=O)CNc1ccc2c(c1)OCO2,0.21,x,x,x,x,x
CCn1c(Sc2nc(C)nc3scc(-c4cccs4)c23)n[nH]c1=O,0.17,6,2,3,-6,10
Cc1ccc(NC(=S)NCC2CCCO2)cc1C (centres undefined),0.29,-11,91*,x,11,0
O=C1N/C(=N/NC(=O)c2cccc3ccccc23)S/C1=C\c1ccccc1OCc1ccccc1,-3*,21,-4,x,-21,19
COc1cccc(C2=NOC(C(=O)Nc3cc(OC)c(OC)c(OC)c3)C2)c1 (centres undefined),0.49,17,-5,81*,-17,-6
CCOc1ccc(N=C(NC#N)SCC)cc1,0.09,5,-22,x,-5,2
CCOC(=O)c1ccccc1NC(=O)CN1CCC(n2nnc3cc(F)ccc32)CC1,x,x,x,15,x,x
Cc1cc(Cl)c(OCCCSc2nc(C)cc(=O)[nH]2)c(Br)c1,0.74,-10,90*,x,10,-1
CCc1nc2sc(C)c(C)c2c(=O)n1CCO,1.2,19,22,2,-19,-2
O=C(c1ccc(N2CCCC2=O)cc1)N1CCN(c2ccccc2)CC1,0.43,44*,-31,-4,-44,-3
CCCC(=O)Nc1ccc2nc(SCC(=O)Nc3ccc(N4CCOCC4)c(Cl)c3)sc2c1,-3.5*,x,x,x,x,-2
COc1ccc(CNC(=O)C(c2ccco2)N(Cc2cccs2)C(=O)Cc2cccs2)cc1 (centres undefined),-1.8,41*,-5,7,-41,-1
O=C1CC(N2CCC(c3nc4ccccc4o3)CC2)C(=O)N1c1ccc(Cl)cc1 (centres undefined),x,7,-13,-5,-7,1
COCCN1C=C(C(=O)OC)C(c2cc(Br)c(OC)c(OC)c2)C(C(=O)OC)=C1,-3.4*,5,-3,-1,-5,-1
CCOC(=O)c1c(C)[nH]c(C(=O)OCC(=O)Nc2cc(C)ccc2OC)c1C,2.4,-12,2,7,12,18
Cc1cc(C)nc(N(C#N)CCOc2ccc(Cl)cc2)n1,-4.2*,4,-10,x,-4,-1
Cc1c(Cl)cccc1NC(=O)CCN1CCCCC1,0.88,-1,9,-1,1,-1
COc1cc(/C=C(\C#N)c2nc3ccccc3[nH]2)ccc1Oc1ccc([N+](=O)[O-])cn1,-3.3*,7,-4,x,-7,5
SMILES,PTK2B oligo ant,IL1B NFkB pot,HUVEC tox IL1B,JNK3 blocker,NFkB transloc inh,FAK inh
CN(CC(=O)O/N=C(\N)c1ccc([N+](=O)[O-])cc1)S(=O)(=O)c1ccccc1,3.1,50*,-10,x,-50,2
Cc1cc(F)c(F)c(C(=O)N2CCOCC2)c1,-0.11,4,37,x,-4,0
O=C(OCc1ccccc1)/C(=C/c1ccc(Cl)cc1)NC(=O)c1ccccc1Cl,0.18,40*,-69,x,-40,2
Cc1ccc(Nc2nc(N3CCOCC3)nc(N3CCOCC3)n2)cc1,-0.36,12,-44,-3,-12,-1
CCOC(=O)C1=C(c2ccccc2)O/C(=C(/C#N)C(F)(F)F)S1,x,-56,-37,x,56*,0
COc1ccc(C)cc1NC(=O)c1cc2ccccc2o1,-1.6,0,-1,2,0,-5
COC(=O)CCS(=O)(=O)c1nc(-c2ccccc2)cc(C(F)(F)F)n1,-2.5,-37,-4,x,37*,1
COC(=O)c1ccc2c(c1O)C(=O)c1ccccc1C2=O,-0.97,39,-9,x,-39,9
CCOc1ccc(OCC)c(NC(=O)C2CCCN2S(=O)(=O)c2cccc3cccnc23)c1 (centres undefined),x,15,-10,7,-15,1
CCOC(=O)C1CCCCN1Cc1cccc(F)c1 (centres undefined),0.94,x,x,x,x,-2
O=Cc1cc2ccccc2nc1SCc1ccc(Cl)c(Cl)c1,-1.5,-34,65,x,34*,2
Cc1sc2nc(SCC(=O)N(CCO)CCO)n(C3CCCCC3)c(=O)c2c1C,-0.26,21,-12,5,-21,-2
Cc1csc(NC(=O)c2c(-c3c(Cl)cccc3Cl)noc2C)n1,-1.6,9,-10,x,-9,0
CCOC(=O)N1CCN(c2ncnc3c2[nH]c2ccc(F)cc23)CC1,-3*,6,20,x,-6,-1
CCn1c2ccccc2c2cc(NC(=O)CSc3nnc(-c4ccc(OC)cc4)n3N)ccc21,0.1,15,7,x,-14,15
C/C(=N/OC(=O)c1ccc(F)cc1)c1ccc(C)cc1,0.4,14,-18,x,-14,1
O=C(Nc1nccs1)C1C2/C=C\CCCCC21 (centres undefined),0.12,18,-24,1,-18,4
CNC(=O)c1ccccc1NC(=O)c1cccc(S(=O)(=O)N2CCC(C)CC2)c1,-3.5*,x,x,-2,x,x
Cc1cccc(OCc2nnc(N)s2)c1C,-0.13,-4,19,x,4,0
C=CCOc1nc2c(c(=O)n(Cc3ccc(Cl)c(Cl)c3)c(=O)n2C)n1C,-1.5,-8,-27,1,8,1
Cc1ccccc1NC(=O)c1nc[nH]c1C(=O)NCc1ccccc1,-0.78,8,7,21*,-8,6
CN1CCc2nc(SCC(=O)Nc3cccc(F)c3)c(C#N)c(-c3cccs3)c2C1,-3.1*,5,16,x,-5,6
Cc1ccc(Cn2nc(C)c3cc(C(=O)OCC(N)=O)sc32)cc1,-0.41,23,8,x,-23,4
CCOC(=O)C1CCN(C(C(=O)Nc2ccc3c(c2)OCCO3)c2ccccc2)CC1 (centres undefined),-0.55,5,6,0,-3,-1
CCCOc1cccc(C(=O)Nc2cccnc2)c1,0.44,40*,-19,2,-40,-5
O=C(O)C1CCCCC1C(=O)NCCc1c[nH]c2ccccc12 (centres undefined),-0.09,1,9,-7,-1,1
